# Unmarked numbers belong to inactive results. Results filed as inconclusive are left out. Where a call stands in place of a potency, no number is given. Activity calls are given as the source filed them. Calls follow the shape of the dose curve; as a rule, active = well fitted curve in the direction sought with a large enough effect; inconclusive = small, poorly fitted or top-dose-only effect, or another doubt; inactive = no such curve, though single readings can be large; an effect the other way counts as inactive or inconclusive.
# Assays:
# [1] = system: Zika virus NS2B-NS3 protease; experiment: Primary screen GU AMC qHTS for Zika virus inhibitors (AID 1347154); also: nearly all actives have a fitted effect of over 70% in size; also: potency is read from the fitted curve at half-maximal effect
# How it was run: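 Unlinked Zika NS2B hydrophilic domain/NS3 protease domain noncovalent complex (25 nM final) in 10 mM Tris-HCl pH 8.0, 0.01% Tween 20, with AMC peptide substrate. Fluorescence (ex 340, em 450 nm) change over 15 min, room temperature; percent inhibition fitted to 4-parameter Hill equation.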
# [2] = system: Zika virus NS2B-NS3 protease (unlinked complex); experiment: Primary screen GU Rhodamine qHTS for Zika virus inhibitors: Unlinked NS2B-NS3 protease assay (AID 1347159); also: nearly all actives have a fitted effect of over 60% in size
# How it was run: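 A qHTS format was used, with compound concentrations ranging up to 114 microM. Each compound was preincubated with 25 nM NS2B-NS3 protease, and the substrate was then added at 1.5 microM. Curves were fitted with a 4-parameter Hill model.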
# [3] = system: Zika virus NS2B-NS3 protease (linked construct); experiment: Primary screen NINDS Rhodamine qHTS for Zika virus inhibitors (AID 1347160); settings: outcome: dose series up to 57.1 µM unless noted; also: nearly all actives have a fitted effect of over 55% in size
# How it was run: (§1)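 Kinetic fluorescence (Ex 480 nm, Em 540 nm) over 15 min with 1.5 microM Rhodamine110 peptide and 25 nM linked protease.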
# [4] = qHTS to identify inhibitors of the type 1 interferon - major histocompatibility complex class I in skeletal muscle: primary screen against the NCATS Pharmaceutical Collection (AID 1347407);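 also: luminescence of HiBiT knocked into endogenous HLA-B as interferon-induced MHC class I level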
# How it was run: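 A qHTS format is used: 8-point, 1:5 compound series with 46 uM top final concentration, applied alongside 4 ng/ml IFN-beta to HLA-B*08:01-HiBiT knock-in myoblasts. Luminescence is measured after 24 h treatment.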
# [5] = qHTS to identify inhibitors of the type 1 interferon - major histocompatibility complex class I in skeletal muscle: primary screen against the NCATS Mechanism Interrogation Plate v5.0 (MIPE) Libary (AID 1347411); also: nearly all actives have a fitted effect of over 65% in size
# How it was run: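 Luminescence from HiBiT-tagged endogenous HLA-B*08:01 served as the MHC class I read-out. CRISPR-engineered C25cl48 human myoblasts received 4.0 ng/ml IFN-beta plus compound for 24 hrs, with an 11-point, 1:3 series topping at 46 uM final.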
# [6] = target: Protein phosphatase 1D (Homo sapiens) (UniProt O15297); experiment: Rhodamine-PBP qHTS Assay for Modulators of WT P53-Induced Phosphatase 1 (WIP1) (AID 1347425)
# Sequence of Protein phosphatase 1D (Homo sapiens) (O15297 whole entry, looked up): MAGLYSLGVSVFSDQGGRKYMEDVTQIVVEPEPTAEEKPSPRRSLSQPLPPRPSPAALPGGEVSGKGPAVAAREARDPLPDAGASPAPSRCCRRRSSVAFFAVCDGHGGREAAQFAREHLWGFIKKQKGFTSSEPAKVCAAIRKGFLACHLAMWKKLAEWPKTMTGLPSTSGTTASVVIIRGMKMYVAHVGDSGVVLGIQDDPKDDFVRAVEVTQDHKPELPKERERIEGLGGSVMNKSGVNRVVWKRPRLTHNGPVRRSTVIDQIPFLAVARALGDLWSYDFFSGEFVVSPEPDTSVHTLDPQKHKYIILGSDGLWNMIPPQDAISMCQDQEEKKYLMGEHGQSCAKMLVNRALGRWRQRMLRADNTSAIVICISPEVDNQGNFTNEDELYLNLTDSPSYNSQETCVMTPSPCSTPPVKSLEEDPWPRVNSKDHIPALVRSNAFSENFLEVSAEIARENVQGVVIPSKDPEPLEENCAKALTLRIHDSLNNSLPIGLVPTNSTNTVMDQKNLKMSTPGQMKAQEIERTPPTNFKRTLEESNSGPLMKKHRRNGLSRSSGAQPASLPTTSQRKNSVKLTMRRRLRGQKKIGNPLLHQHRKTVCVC
# How it was run: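 5 nM WIP1 + 10 uM Rh-PBP, 50 mM Tris pH 7.5, 30 mM MgCl2, 1 mM TCEP, 0.1 mM EGTA, BSA; cpds pinned, 1 hr RT; + 10 uM phosphopeptide; fluorescence 1-min reads x 11 min; delta = f1 - f0.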
# [7] = qHTS to identify inhibitors of the type 1 interferon - major histocompatibility complex class I in skeletal muscle: primary screen against the NCATS LOPAC collection (AID 1347405);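 also: lytic HiBiT luminescence reporting HLA-B protein level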
# How it was run: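 Luminescence from HiBiT fused to endogenous HLA-B in CRISPR-engineered human myoblasts served as the read-out. Cells received 4.0 ng/ml IFN-beta plus compound (seven concentrations, 1:4.3 steps, highest 46 uM final) for 24 hrs before lytic detection.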
# [8] = qHTS for inhibitors of adenylyl cyclases using a fission yeast platform: a pilot screen against the NCATS LOPAC library (AID 1347410)
# How it was run: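 Inhibition of GNAS-stimulated AC9 activity in S. pombe was inferred from derepression of a PKA-repressed fbp1-GFP reporter, measured as cytometric fluorescence after 18 h at 30C with compounds at up to 57 µM.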
# [9] = target: Protein phosphatase 1D (Homo sapiens) (UniProt O15297); experiment: RapidFire Mass Spectrometry qHTS Assay for Modulators of WT P53-Induced Phosphatase 1 (WIP1) (AID 1347424);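 also: amount of dephosphorylated VEPPL-S-QETFS peptide product formed by WIP1; series mostly up to about 63 µM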
# How it was run: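 WIP1 (10 nM final) was preincubated 1 h at room temperature with compounds in Tris-HCl pH 7.5, 30 mM MgCl2, TCEP, EGTA, BSA; 2 uM VEPPL-pS-QETFS phosphopeptide was added for 5 min, quenched with formic acid, and dephosphorylated product quantified by RapidFire MS.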
# [10] = Confirmatory screen GU Rhodamine qHTS for Zika virus inhibitors qHTS (AID 1347157); also: nearly all actives have a fitted effect of over 70% in size
# How it was run: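 Percent inhibition derives from the 15-min fluorescence change (ex 480, em 540 nm), normalized to no-enzyme and no-inhibitor wells. Reactions contained 25 nM NS2B-NS3 complex and 1.5 microM substrate in 10 mM Tris-HCl pH 8.0.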
# [11] = Confirmatory screen NINDS Rhodamine qHTS for Zika virus inhibitors (AID 1347161);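 also: purified Zika NS2B-NS3 protease with linked NS2B cofactor domain and Rhodamine110 peptide substrate; series mostly up to about 110 µM; nearly all actives have a fitted effect of over 60% in size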
# How it was run: as §1
# [12] = Tertiary RLuc qRT-PCR qHTS assay for Zika virus inhibitors (AID 1347169); also: top concentration of the series differs between compounds; nearly all actives have a fitted effect of over 55% in size
# How it was run: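 Inhibition of ZIKV-RLuc replication in Vero cells, read as Renilla luminescence 1-1.5 hrs after live-cell substrate addition, following 48-72 hrs infection at MOI 1-2 in presence of compound.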
# [13] = system: Zika virus NS2B-NS3 protease (unlinked complex); experiment: Confirmatory screen GU AMC qHTS for Zika virus inhibitors (AID 1347153);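 also: enzyme at 25 nM with substrate at 10 µM below its Km of 18.3 µM; potency is read from the fitted curve at half-maximal effect; nearly all actives have a fitted effect of over 70% in size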
# How it was run: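 Fluorescence change (ex 340/em 450 nm) over 15 min, ~20% substrate conversion, normalized to no-inhibitor and no-enzyme controls, then Hill-fitted. Unlinked protease at 25 nM; AMC peptide 10 µM.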
# [14] = Vero cells viability qHTS for Zika virus inhibitors (AID 1347167)
# How it was run: (§2)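 Counter-screen for cytotoxicity of hits from NS2B-NS3 protease qHTS. Overnight-attached cells (2.5 x 10^5 cells/mL, DMEM/4% FBS) were dosed in titration, incubated 24 to 48 hours, then assayed by CellTiter Glo.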
# [15] = HepG2 cells viability qHTS for Zika virus inhibitors (AID 1347168); also: potency is read from the fitted curve at half-maximal effect
# How it was run: as §2
# [16] = Validation qHTS assay for inhibitors of Activation Induced Cytidine Deaminase (AID): UDG Counterscreen signal (AID 1347427)
# How it was run: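 Counterscreen read of UDG activity (2 U/mL, 4/3x) in the FRET deamination format with AID (1 uM, 4/3x), DJC20/DJC23 substrates (250 nM, 4x), 4 h at room temperature. NaOH stop, fluorescence at 560 ex/665 em.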
smiles,measurement,setting,value
Cc1nnc(C(=O)NC(C)(C)c2nc(C(=O)NCc3ccc(F)cc3)c(O)c(=O)n2C)o1,Potency,[1],inactive
same,Potency,[2],inactive
same,outcome,[3],inactive
same,Potency,[4],inactive
same,Potency,[5],inactive
same,outcome,[6],inactive
CNS(=O)(=O)CCc1ccc2[nH]cc(C3CCN(C)CC3)c2c1,Potency,[1],inactive
same,Potency,[2],inactive
same,outcome,[3],inactive
same,outcome,[7],inactive
same,Potency,[4],inactive
same,outcome,[8],inactive
same,outcome,[9],inactive
same,outcome,[6],inactive
CC(C(=O)O)c1ccc2c(c1)CC(=O)c1ccccc1S2 (configuration not stated),Potency,[1],inactive
same,Potency,[2],inactive
same,outcome,[3],inactive
same,Potency,[4],inactive
same,Potency,[5],inactive
same,outcome,[9],inactive
same,outcome,[6],inactive
CC(C)(Sc1cc(C(C)(C)C)c(O)c(C(C)(C)C)c1)Sc1cc(C(C)(C)C)c(O)c(C(C)(C)C)c1,Potency,[1],inactive
same,outcome,[10],inactive
same,Potency,[11],inactive
same,"activity change, negative = inhibition",[12],-19.1% [at 0.566 µM]
same,Potency,[4],inactive
same,Potency,[5],inactive
same,outcome,[9],inactive
same,outcome,[6],inactive
OCc1ccc(-c2nn(Cc3ccccc3)c3ccccc23)o1,Potency,[13],24.1 µM (active)
same,Potency,[1],30.4 µM (active)
same,Potency,[14],inactive
same,Potency,[15],11.7 µM (active)
same,outcome,[7],inactive
same,outcome,[8],inactive
same,Potency,[5],inactive
same,outcome,[16],inactive
